For 18 compounds, Potency results are on record in PubChem BioAssay (Tox21).

Results filed as inconclusive are left out. Activity calls are given as the source filed them. Unless noted, the call rests on the fitted dose curve; in most records, active means well fitted curve in the direction sought with a large enough effect in the repeat runs; inconclusive means weak or mixed curves; inactive means no such curve, though single readings can be large; an effect the other way counts as inactive or inconclusive.

Experiment [1] in a line: qHTS assay to identify small molecule antagonists of the thyroid receptor (TR) signaling pathway - cell viability counter screen (AID 743064). Further: nearly all actives have a fitted effect of over 50% in size. Further: potency means the concentration at half of the fitted maximal effect. An outline of the steps:
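GH3.TRE-Luc cells, 4 h pre-plating; cpd + T3 1 nM final; 37 °C 23.5 h; CellTiter-Fluor 30 min; fluorescence read.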

Experiment [2] is described as follows: qHTS assay to identify small molecule antagonists of the thyroid receptor (TR) signaling pathway (AID 743065). Further: nearly all actives have a fitted effect of over 55% in size. Further: potency means the concentration at half of the fitted maximal effect. In a few lines:
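GH3.TRE-Luc rat pituitary cells carrying two TR response elements driving luciferase were plated for 4 h, given compound plus 1 nM T3 (final), and incubated 23.5 h at 37 C. ONE-Glo luminescence measured reporter inhibition; CellTiter-Fluor fluorescence tracked cytotoxicity.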

Experiment [3] relates to thyroid hormone receptor (rat, GH3 cells). In words: qHTS assay to identify small molecule agonists of the thyroid receptor (TR) signaling pathway (AID 743066; calls by dose curve).
Experiment [4] concerns the target Estrogen receptor (Homo sapiens) (UniProt P03372). In words: qHTS assay to identify small molecule antagonists of the estrogen receptor alpha (ER-alpha) signaling pathway (AID 743069; active means well fitted curve in the direction sought with a large enough effect in the signal ratio in the repeat runs, not every such curve was filed as active; the % refers to the signal ratio). An outline of the steps: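 A 17beta-estradiol challenge was applied right after compound transfer to ER-alpha-UAS-bla HEK293 cells previously kept in charcoal-stripped serum. Plates stood 18 hr at 37C and 5% CO2; fluorescence was read following 2 hr FRET substrate loading at room temperature.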

Experiment [5] is described as follows: qHTS assay to identify small molecule antagonists of the estrogen receptor alpha (ER-alpha) signaling pathway - cell viability counter screen (AID 743074; calls by dose curve;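 further: HEK293 cells carrying ER-alpha-UAS-bla reporter stimulated with 17beta-estradiol; nearly all actives have a fitted effect of over 45% in size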).
The target in experiment [6] is Estrogen receptor (Homo sapiens) (UniProt P03372). In words: qHTS assay to identify small molecule agonists of the estrogen receptor alpha (ER-alpha) signaling pathway (AID 743075; calls by dose curve;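 further: HEK293 GripTite cells with ER-alpha and UAS-driven beta-lactamase reporter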).
Sequence of Estrogen receptor (Homo sapiens) (P03372 whole entry, looked up): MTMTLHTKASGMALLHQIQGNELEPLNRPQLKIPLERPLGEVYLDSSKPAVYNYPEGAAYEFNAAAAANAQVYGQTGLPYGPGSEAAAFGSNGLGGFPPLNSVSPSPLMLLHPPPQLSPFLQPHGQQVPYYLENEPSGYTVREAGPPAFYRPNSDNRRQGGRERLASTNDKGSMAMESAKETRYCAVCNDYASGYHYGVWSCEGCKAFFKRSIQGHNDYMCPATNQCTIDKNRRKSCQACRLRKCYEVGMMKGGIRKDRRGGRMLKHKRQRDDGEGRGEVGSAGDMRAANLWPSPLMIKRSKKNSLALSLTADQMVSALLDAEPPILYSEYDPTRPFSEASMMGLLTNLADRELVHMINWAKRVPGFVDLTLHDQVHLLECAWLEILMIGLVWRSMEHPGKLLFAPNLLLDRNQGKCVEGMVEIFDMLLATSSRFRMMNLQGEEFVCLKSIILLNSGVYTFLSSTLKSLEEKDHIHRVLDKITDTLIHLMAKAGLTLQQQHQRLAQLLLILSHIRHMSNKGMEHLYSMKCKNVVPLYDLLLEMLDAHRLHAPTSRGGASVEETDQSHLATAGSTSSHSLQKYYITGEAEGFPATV
The nature of experiment [7]: qHTS assay to identify small molecule antagonists of the estrogen receptor alpha (ER-alpha) signaling pathway using the BG1 cell line (AID 743080; calls by dose curve;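 further: BG1 cells stimulated with 17beta-estradiol alongside compound; series mostly up to about 70 µM; nearly all actives have a fitted effect of over 25% in size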). An outline of the steps:
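Endogenous full-length ER-alpha in BG1-Luc-4E2 cells drives a stably integrated 4×ERE luciferase gene; compounds were tested against 17beta-estradiol over 21.5 h, with luminescence and multiplexed viability fluorescence recorded.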

Experiment [8] is described as follows: qHTS assay to identify small molecule antagonists of the estrogen receptor alpha (ER-alpha) signaling pathway using the BG1 cell line - cell viability counter screen (AID 743081).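 Further: compound given together with 17beta-estradiol as the ER stimulus; series mostly up to about 70 µM; nearly all actives have a fitted effect of over 45% in size.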
The target of experiment [9] is Aromatase (Homo sapiens) (UniProt P11511). In words: qHTS assay to identify aromatase inhibitors (AID 743083). Further: nearly all actives have a fitted effect of over 55% in size. Further: potency means the concentration at half of the fitted maximal effect.
Sequence of Aromatase (Homo sapiens) (P11511 whole entry, looked up): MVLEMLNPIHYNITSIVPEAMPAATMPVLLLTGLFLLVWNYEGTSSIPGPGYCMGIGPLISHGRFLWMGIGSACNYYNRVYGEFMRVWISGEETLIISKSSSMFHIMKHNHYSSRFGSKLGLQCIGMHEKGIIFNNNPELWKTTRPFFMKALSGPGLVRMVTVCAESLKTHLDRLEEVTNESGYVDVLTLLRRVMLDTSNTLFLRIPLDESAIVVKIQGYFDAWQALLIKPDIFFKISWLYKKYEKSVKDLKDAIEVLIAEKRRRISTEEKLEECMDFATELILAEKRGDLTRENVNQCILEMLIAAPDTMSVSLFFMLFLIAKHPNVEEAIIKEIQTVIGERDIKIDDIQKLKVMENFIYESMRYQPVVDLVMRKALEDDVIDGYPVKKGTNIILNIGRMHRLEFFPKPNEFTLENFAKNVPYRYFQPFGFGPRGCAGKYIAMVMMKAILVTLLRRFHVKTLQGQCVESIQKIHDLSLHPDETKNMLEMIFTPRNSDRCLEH
Experiment [10] is described as follows: qHTS assay to identify aromatase inhibitors - cell viability counter screen (AID 743084).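 Further: cells stimulated with testosterone during compound exposure; nearly all actives have a fitted effect of over 55% in size.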
Experiment [11] deals with Aryl hydrocarbon receptor (Homo sapiens) (UniProt P35869). In words: qHTS assay to identify small molecule that activate the aryl hydrocarbon receptor (AhR) signaling pathway (AID 743085). Further: nearly all actives have a fitted effect of over 15% in size. Further: potency means the concentration at half of the fitted maximal effect.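 On activation: HG2L7.5c1 human HepG2 liver cells with stably integrated DRE-driven firefly reporter; series mostly up to about 70 µM.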 An outline of the steps: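 Luminescence read-out: ONE-Glo reagent, 30 min at room temperature, in HG2L7.5c1 HepG2 reporter cells treated 24 h at 37C. Viability was measured beforehand by CellTiter-Fluor fluorescence after 30 min at 37C.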
Sequence of Aryl hydrocarbon receptor (Homo sapiens) (P35869 whole entry, looked up): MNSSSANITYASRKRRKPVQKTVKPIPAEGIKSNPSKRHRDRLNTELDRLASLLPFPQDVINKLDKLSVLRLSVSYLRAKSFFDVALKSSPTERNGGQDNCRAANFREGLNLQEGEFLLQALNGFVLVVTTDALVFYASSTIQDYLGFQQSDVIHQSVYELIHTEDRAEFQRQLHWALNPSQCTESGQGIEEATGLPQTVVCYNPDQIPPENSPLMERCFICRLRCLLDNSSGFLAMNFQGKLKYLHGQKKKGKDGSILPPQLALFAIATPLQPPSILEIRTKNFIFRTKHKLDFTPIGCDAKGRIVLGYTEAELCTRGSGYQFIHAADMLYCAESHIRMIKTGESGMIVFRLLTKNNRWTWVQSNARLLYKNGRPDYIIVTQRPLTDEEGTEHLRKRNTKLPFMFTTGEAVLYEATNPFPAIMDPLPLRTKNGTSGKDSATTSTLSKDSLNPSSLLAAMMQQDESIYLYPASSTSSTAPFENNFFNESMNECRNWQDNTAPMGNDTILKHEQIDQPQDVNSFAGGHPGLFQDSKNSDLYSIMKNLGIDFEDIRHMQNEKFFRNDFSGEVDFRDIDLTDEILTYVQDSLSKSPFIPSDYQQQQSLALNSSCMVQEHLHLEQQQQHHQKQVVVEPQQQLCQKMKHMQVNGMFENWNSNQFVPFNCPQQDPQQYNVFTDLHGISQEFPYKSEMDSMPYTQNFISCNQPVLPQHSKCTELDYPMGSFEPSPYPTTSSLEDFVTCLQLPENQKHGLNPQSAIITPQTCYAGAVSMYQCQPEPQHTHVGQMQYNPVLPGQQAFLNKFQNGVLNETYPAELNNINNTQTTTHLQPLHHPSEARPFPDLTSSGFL

Experiment [12] can be described thus: qHTS assay to identify small molecule that activate the aryl hydrocarbon receptor (AhR) signaling pathway - cell viability counter screen (AID 743086). Further: nearly all actives have a fitted effect of over 45% in size. Further: potency means the concentration at half of the fitted maximal effect. An outline of the steps: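 HepG2-AhR-luc (HG2L7.5c1) cells, 4000/well, were preincubated 5 h at 37C, exposed to compound in qHTS format for 24 hr at 37C, then given CellTiter-Fluor for 30 min; viability was read as fluorescence in the reporter wells.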

The target in experiment [13] is Peroxisome proliferator-activated receptor gamma (Homo sapiens) (UniProt P37231). In words: qHTS assay to identify small molecule agonists of the peroxisome proliferator-activated receptor gamma (PPARg) signaling pathway (AID 743094; active means well fitted activation curve with a large enough effect in the signal ratio in the repeat runs, not every such curve was filed as active; the % refers to the signal ratio). In a few lines: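 Cell-based bla reporter, HEK293H background, PPARg-driven UAS. Pre-incubation 5 h, 37C, 5% CO2. Compound 17 h, 37C. Substrate 1 h RT; fluorescence.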
Sequence of Peroxisome proliferator-activated receptor gamma (Homo sapiens) (P37231 whole entry, looked up): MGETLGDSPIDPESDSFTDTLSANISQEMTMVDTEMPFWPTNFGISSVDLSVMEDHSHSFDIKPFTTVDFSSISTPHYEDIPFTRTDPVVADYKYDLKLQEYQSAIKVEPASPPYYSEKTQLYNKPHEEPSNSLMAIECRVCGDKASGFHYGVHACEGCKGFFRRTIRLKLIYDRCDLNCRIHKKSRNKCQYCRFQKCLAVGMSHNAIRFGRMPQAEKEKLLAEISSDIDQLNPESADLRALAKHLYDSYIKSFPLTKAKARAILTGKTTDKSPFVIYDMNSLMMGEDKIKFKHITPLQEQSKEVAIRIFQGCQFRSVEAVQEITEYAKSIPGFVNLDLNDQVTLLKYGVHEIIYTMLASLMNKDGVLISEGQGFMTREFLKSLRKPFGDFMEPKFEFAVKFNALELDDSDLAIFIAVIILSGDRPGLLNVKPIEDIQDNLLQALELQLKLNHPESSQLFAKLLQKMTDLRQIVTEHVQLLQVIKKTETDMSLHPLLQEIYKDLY

Experiment [14] has as its target Estrogen receptor (Homo sapiens) (UniProt P03372). In words: qHTS assay to identify small molecule agonists of the estrogen receptor alpha (ER-alpha) signaling pathway using the BG1 cell line (AID 743079). Further: nearly all actives have a fitted effect of over 20% in size. Further: potency means the concentration at half of the fitted maximal effect.
Experiment [15] deals with Peroxisome proliferator-activated receptor gamma (Homo sapiens) (UniProt P37231). In words: qHTS assay to identify small molecule antagonists of the peroxisome proliferator-activated receptor gamma (PPARg) signaling pathway (AID 743191; calls by dose curve; further: series mostly up to about 63 µM; nearly all actives have a fitted effect of over 30% in size). An outline of the steps:
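GeneBLAzer PPARg UAS-bla HEK293H cells carrying a UAS-driven beta-lactamase reporter were plated at 3000 cells/well, preincubated 5 h at 37C, then given compound for 17 h at 37C; LiveBLAzer B/G FRET substrate was read after 1 h at room temperature.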

Experiment [16] is described as follows: qHTS assay for small molecule agonists of the antioxidant response element (ARE) signaling pathway (AID 743202; active means well fitted activation curve with a large enough effect in the signal ratio in the repeat runs, not every such curve was filed as active; the % refers to the signal ratio; further: potency means the concentration at half of the fitted maximal effect). In a few lines:
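Following a 16 h, 37 C exposure of reporter HepG2 cells (ARE-driven beta-lactamase, 2,000 cells/well) to compounds, FRET substrate was applied for 2 h at room temperature and fluorescence intensity recorded.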

Experiment [17] is described as follows: qHTS assay to identify small molecule antagonists of the peroxisome proliferator-activated receptor gamma (PPARg) signaling pathway - cell viability counter screen (AID 743194). Further: potency means the concentration at half of the fitted maximal effect; nearly all actives have a fitted effect of over 55% in size. An outline of the steps:
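PPARg-UAS-bla HEK293H cells were plated, rested 5 h at 37 C, then treated with compounds plus rosiglitazone (50 nM final) for 17 h at 37 C; viability was then read by CellTiter-Glo luminescence after 30 min at room temperature.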

With `C[C@H](O)CN(C)C`, the Potency result in experiment [1], in [2], in experiment [3], in experiment [4], in experiment [5] and in experiment [6] was “inactive” throughout. The Potency entry in [7], in experiment [8], in experiment [9], in experiment [10], in experiment [11] and in [12] was “inactive” throughout. For the same compound, the Potency result in experiment [13] was “inactive”.

With `OCCCNc1ccccc1`, the Potency result in [1], in experiment [2], in [3], in experiment [4], in experiment [5] and in experiment [6] was “inactive” throughout. For the same compound, the Potency result in experiment [14], in experiment [7], in [9], in [10], in [11] and in experiment [12] was “inactive” throughout. Besides, in experiment [13], the Potency result was “inactive”.

As for `CCCCCCCCCCCCCC(=O)OCC(COP(=O)([O-])OCC[N+](C)(C)C)OC(=O)CCCCCCCCCCCCC` (stereo not drawn), the Potency entry in experiment [1], in [2], in experiment [3], in experiment [4], in experiment [5] and in experiment [6] was “inactive” in each case. Further, the Potency entry in [14], in experiment [7], in experiment [9], in experiment [10], in experiment [11] and in experiment [12] was “inactive” throughout. Further, the Potency entry in experiment [13] was “inactive”.

`C=C1[C@@H]2CC[C@@H](C2)C1(C)C`: the Potency entry in [1], in [2], in experiment [3], in experiment [4], in experiment [5] and in experiment [6] was “inactive” in each case. The Potency entry in experiment [7], in experiment [8], in experiment [9], in experiment [10], in experiment [11] and in [12] was “inactive” throughout. Moreover, the Potency entry in experiment [13] is “inactive”. For the same compound, the Potency in experiment [14] is 29.8 µM (active).

Take `NCCCC(=O)O`: the Potency result in experiment [1], in experiment [2], in experiment [3], in [4], in [5] and in experiment [6] was “inactive” in each case. Moreover, the Potency entry in experiment [14], in experiment [7], in experiment [8], in experiment [9], in experiment [11] and in [12] was “inactive” each time. Moreover, in experiment [13], the Potency entry was “inactive”.

In the case of `NC(=O)[C@@H]1C[C@]2(NC(=O)NC2=O)c2cc(F)ccc2O1`, the Potency result in experiment [1], in experiment [2], in experiment [3], in experiment [4], in experiment [5] and in experiment [6] was “inactive” in each case. The Potency result in [14], in experiment [7], in experiment [8], in experiment [9], in experiment [10] and in [12] was “inactive” in each case. In [13], the Potency result is “inactive”.

Turning to `C[C@H](Cc1ccc(O)c(O)c1)[C@@H](C)Cc1ccc(O)c(O)c1`, the Potency in experiment [1] was 9.44 µM (active); in [2], 8.41 µM (active). The Potency entry in experiment [3], in experiment [4], in [5], in experiment [6], in experiment [14] and in experiment [7] was “inactive” each time. The Potency result in [8], in [9], in [10], in [12] and in experiment [13] was “inactive” each time.

With `C[Se]CC[C@H](N)C(=O)O`, the Potency entry in experiment [1], in experiment [2], in experiment [3], in experiment [4], in experiment [5] and in experiment [6] was “inactive” throughout. The Potency result in [14], in experiment [9], in experiment [10] and in experiment [13] was “inactive” in each case.

As to `CC(C)(C)C(=O)OCC(=O)[C@H]1CC[C@H]2[C@@H]3CCC4=CC(=O)CC[C@]4(C)[C@H]3CC[C@]12C`, the Potency entry in [1], in experiment [2], in experiment [3], in experiment [4], in experiment [5] and in experiment [6] was “inactive” throughout. In addition, the Potency result in experiment [7], in [8], in experiment [9], in experiment [10], in experiment [11] and in experiment [12] was “inactive” each time. Further, the Potency entry in experiment [13] was “inactive”.

In the case of `O=C1OC(=O)c2cc(-c3ccc4c(c3)C(=O)OC4=O)ccc21`, the Potency result in [15] was “inactive”.

`CC(C)c1ccc2sc3ccccc3c(=O)c2c1`: in experiment [16], the Potency is 9.69 µM (active).

As for `C[C@@H]1O[C@@H](OC[C@H]2O[C@@H](Oc3c(-c4ccc(OCCO)c(OCCO)c4)oc4cc(OCCO)cc(O)c4c3=O)[C@H](O)[C@@H](O)[C@@H]2O)[C@H](O)[C@H](O)[C@H]1O`, the Potency entry in experiment [1], in experiment [2], in experiment [3], in experiment [5], in experiment [8] and in experiment [9] was “inactive” each time. The Potency entry in [10], in [11], in experiment [12] and in experiment [13] was “inactive” each time.

As for `CCOc1cc(CC(=O)N[C@@H](CC(C)C)c2ccccc2N2CCCCC2)ccc1C(=O)O`, the Potency result in experiment [1], in experiment [2], in [3], in [5], in experiment [9] and in experiment [10] was “inactive” each time. The Potency result in experiment [11] and in experiment [12] was “inactive” in each case.

As to `CCOC(=O)[C@H](CCc1ccccc1)N[C@@H](C)C(=O)N1[C@H](C(=O)O)C[C@H]2CCCC[C@@H]21`, the Potency result in [1], in experiment [2], in [3], in experiment [5], in experiment [8] and in experiment [9] was “inactive” throughout. Moreover, the Potency entry in [10], in [11], in experiment [12] and in experiment [13] was “inactive” each time.

In the case of `O=C(O)c1cc(=O)c2c3nc4ccccc4oc-3cc(=O)c2[nH]1`, the Potency result in [1], in experiment [2], in experiment [3], in experiment [5], in experiment [8] and in [9] was “inactive” throughout. Also, the Potency result in [10], in [12] and in experiment [13] was “inactive” throughout. Further, the Potency in experiment [11] is 4.22 µM (active).

For the compound `c1ccc(-n2cnnn2)cc1`, the Potency entry in experiment [1], in experiment [2], in experiment [3], in experiment [5], in experiment [8] and in experiment [9] was “inactive” in each case. For the same compound, the Potency entry in experiment [10], in experiment [12] and in experiment [13] was “inactive” each time.

Consider `COc1cc2c(c(OC)c1OC)-c1c(cc3c(c1OC)OCO3)C[C@@H](C)[C@](C)(O)C2`, for which the Potency result in [1], in [2], in experiment [3], in experiment [5], in experiment [9] and in experiment [13] was “inactive” in each case. Moreover, in [12], the Potency was 29.8 µM (active).

`O=C(Nc1ccccc1)c1cc(Cl)ccc1O`: the Potency in experiment [1] was 10.9 µM (active); in [2] it was 5.45 µM (active); in experiment [9], 27.3 µM (active); in experiment [11], 3.06 µM (active); in [17], 6.92 µM (active). The Potency result in experiment [3] and in experiment [12] was “inactive” each time.
